# Laboratory results reported in PubChem BioAssay (EPA / NIEHS).
# Activity calls are given as the source filed them. The calls were made as follows: active = hit-call score of the fitted dose curve at least 0.9, where 1 is the maximum; inactive = score below 0.9.
# Tests used:
# Conditions in all cases: mRNA level, 48 h; actives raise or lower the signal
# [1] = read-out: solute carrier (SLCO1B1), SLCO1B1 (gene 10599); experiment: LTEA_HepaRG_SLCO1B1: Life Technologies and Expression Analysis (LTEA) Assay for solute carrier (SLCO1B1) using HepaRG (AID 2283530)
# Summary of the method: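 HepaRG, serum-free induction medium, 48 h dosing, 8-pt half-log from 100 uM, 0.5% DMSO vehicle, duplicates. Readout: SLCO1B1 mRNA, qRT-PCR, ACTB/GAPDH/POLR2A normalization; up or down fit vs DMSO.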
# [2] = read-out: sulfotransferase 2A1 (SULT2A1), SULT2A1 (gene 6822); experiment: LTEA_HepaRG_SULT2A1: Life Technologies and Expression Analysis (LTEA) Assay for sulfotransferase 2A1 (SULT2A1) using HepaRG (AID 2283531)
# Summary of the method: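 Transcript levels of SULT2A1, quantified by qRT-PCR and normalized to three housekeeping genes, serve as the readout. Human HepaRG cultures receive test chemicals for 48 h at up to 100 uM in half-log steps, with 0.5% DMSO vehicle.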
# [3] = read-out: Transforming Growth Factor (TGFA), TGFA (gene 7039); experiment: LTEA_HepaRG_TGFA: Life Technologies and Expression Analysis (LTEA) Assay for Transforming Growth Factor (TGFA) using HepaRG (AID 2283532)
# Summary of the method: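 Differentiated HepaRG cells exposed 48 hours in serum-free induction medium, 0.5% DMSO vehicle, 8-point half-log series from 100 uM, in duplicate. TGFA mRNA by TaqMan qRT-PCR, normalised to ACTB, GAPDH, POLR2A; bidirectional fit versus DMSO.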
# [4] = read-out: Transforming Growth Factor (TGFB1), TGFB1 (gene 7040); experiment: LTEA_HepaRG_TGFB1: Life Technologies and Expression Analysis (LTEA) Assay for Transforming Growth Factor (TGFB1) Transporter using HepaRG (AID 2283533)
# Summary of the method: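 HepaRG, 48 h post-plating, switched to serum-free induction medium; chemicals 100 uM top, half-log, 8 pts, 0.5% DMSO, dup; 48 h exposure; RNA → Fluidigm TaqMan qRT-PCR; norm ACTB/GAPDH/POLR2A; bidirectional fit vs DMSO.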
# TIMP1, TIMP1 (gene 7076) = experiment: LTEA_HepaRG_TIMP1: Life Technologies and Expression Analysis (LTEA) Assay for TIMP1 using HepaRG (AID 2283534);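 also: TaqMan qRT-PCR signal normalized to ACTB GAPDH and POLR2A housekeeping genes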
# Summary of the method: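 Readout is TIMP1 mRNA level measured by qRT-PCR and normalized to three housekeeping genes. Human HepaRG cells were treated for 48 h in duplicate at eight concentrations up to 100 uM (0.5% DMSO); gain or loss fitted against DMSO.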
# [5] = read-out: Tumor necrosis factor receptor 1 (TNFRSF1A), TNFRSF1A (gene 7132); experiment: LTEA_HepaRG_TNFRSF1A: Life Technologies and Expression Analysis (LTEA) Assay for Tumor necrosis factor receptor 1 (TNFRSF1A) using HepaRG (AID 2283535)
# Summary of the method: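 Read-out is TNFRSF1A transcript level by TaqMan qRT-PCR, normalized to three housekeeping genes, scored as gain or loss of signal versus 0.5% DMSO. Human HepaRG cells received test chemicals for 48 h at up to 100 uM (half-log series).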
# [6] = read-out: Thyroid Hormone Responsive (THRSP), THRSP (gene 7069); experiment: LTEA_HepaRG_THRSP: Life Technologies and Expression Analysis (LTEA) Assay for Thyroid Hormone Responsive (THRSP) using HepaRG (AID 2283536)
# Summary of the method: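 Differentiated HepaRG cells treated 48 h in serum-free induction medium with 8 half-log concentrations up to 100 uM (0.5% DMSO), duplicates. THRSP mRNA by TaqMan qRT-PCR normalised to ACTB, GAPDH, POLR2A; bidirectional fit versus DMSO.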
# [7] = read-out: Cellular tumor antigen p53 (Homo sapiens) (UniProt P04637); experiment: LTEA_HepaRG_TP53: Life Technologies and Expression Analysis (LTEA) Assay for Tumor Protein P53 (TP53) using HepaRG (AID 2283537)
# Summary of the method: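 Differentiated HepaRG cells in serum-free induction medium exposed 48 h in duplicate to 8 half-log concentrations, top 100 uM, 0.5% DMSO. TP53 mRNA by TaqMan qRT-PCR (Fluidigm), normalized to ACTB, GAPDH, POLR2A; fitted bidirectionally versus DMSO.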
# [8] = read-out: UDP glucuronosyltransferase (UGT1A1), UGT1A1 (gene 54658); experiment: LTEA_HepaRG_UGT1A1: Life Technologies and Expression Analysis (LTEA) Assay for UDP glucuronosyltransferase (UGT1A1) using HepaRG (AID 2283538)
# Summary of the method: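 Human liver HepaRG cultures receive test chemical for 48 h, up to 100 uM in 0.5% DMSO, with phenobarbital induction controls. UGT1A1 mRNA is measured by qRT-PCR and normalized to ACTB, GAPDH and POLR2A.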
# [9] = read-out: Signal transducer and activator of transcription 3 (Homo sapiens) (UniProt P40763); experiment: LTEA_HepaRG_STAT3: Life Technologies and Expression Analysis (LTEA) Assay for Signal transducer and activator of transcription (STAT3) using HepaRG (AID 2283529)
# Summary of the method: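 Differentiated HepaRG cells, serum-free induction medium, dosed 48 h in duplicate, 8 half-log concentrations from 100 uM in 0.5% DMSO. STAT3 mRNA by qRT-PCR, normalised to ACTB, GAPDH, POLR2A; bidirectional fit versus DMSO.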
# Chain of Signal transducer and activator of transcription 3 (Homo sapiens) (P40763 whole entry, looked up): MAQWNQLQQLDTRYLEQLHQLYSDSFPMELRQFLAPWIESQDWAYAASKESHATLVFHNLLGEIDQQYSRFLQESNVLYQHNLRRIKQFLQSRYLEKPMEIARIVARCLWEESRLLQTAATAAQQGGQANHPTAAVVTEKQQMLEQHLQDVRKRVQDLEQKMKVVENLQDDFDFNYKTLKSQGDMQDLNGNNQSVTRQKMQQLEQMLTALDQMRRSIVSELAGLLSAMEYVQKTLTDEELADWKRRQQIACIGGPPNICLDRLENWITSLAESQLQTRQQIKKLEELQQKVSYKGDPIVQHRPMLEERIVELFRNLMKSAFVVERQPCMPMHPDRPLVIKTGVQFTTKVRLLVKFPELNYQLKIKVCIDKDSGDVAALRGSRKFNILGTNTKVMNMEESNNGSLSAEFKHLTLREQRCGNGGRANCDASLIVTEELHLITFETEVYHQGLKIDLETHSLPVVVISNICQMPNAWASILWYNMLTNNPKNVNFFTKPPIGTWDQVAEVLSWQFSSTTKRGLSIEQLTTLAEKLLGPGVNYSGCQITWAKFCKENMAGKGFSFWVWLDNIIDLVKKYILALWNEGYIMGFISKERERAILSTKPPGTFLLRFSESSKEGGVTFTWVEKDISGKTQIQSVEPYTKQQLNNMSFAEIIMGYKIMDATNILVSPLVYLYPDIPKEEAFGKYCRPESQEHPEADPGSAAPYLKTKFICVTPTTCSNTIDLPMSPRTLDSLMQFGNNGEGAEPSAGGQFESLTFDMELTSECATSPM
# Chain of Cellular tumor antigen p53 (Homo sapiens) (P04637 whole entry, looked up): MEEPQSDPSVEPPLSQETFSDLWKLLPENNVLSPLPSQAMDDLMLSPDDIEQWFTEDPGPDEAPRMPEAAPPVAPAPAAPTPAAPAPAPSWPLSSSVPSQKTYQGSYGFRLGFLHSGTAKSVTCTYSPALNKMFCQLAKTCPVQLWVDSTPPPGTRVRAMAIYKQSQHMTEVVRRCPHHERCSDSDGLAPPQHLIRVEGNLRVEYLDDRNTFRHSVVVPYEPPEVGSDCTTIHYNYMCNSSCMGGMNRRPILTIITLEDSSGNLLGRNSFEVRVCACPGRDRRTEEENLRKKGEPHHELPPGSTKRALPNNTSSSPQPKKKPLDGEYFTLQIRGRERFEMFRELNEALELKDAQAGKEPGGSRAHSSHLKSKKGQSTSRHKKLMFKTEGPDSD
structure (smiles),measurement,setting,value
CC(O)CN(CCN(CC(C)O)CC(C)O)CC(C)O (configuration not stated),outcome,[1],inactive
same,outcome,[2],inactive
same,outcome,[3],inactive
same,outcome,[4],inactive
same,outcome,"TIMP1, TIMP1 (gene 7076)",inactive
same,outcome,[5],inactive
same,outcome,[6],inactive
same,outcome,[7],inactive
same,outcome,[8],inactive
Clc1nc(Cl)c(Cl)c(Cl)c1Cl,outcome,[9],inactive
same,outcome,[1],inactive
same,outcome,[2],inactive
same,outcome,[3],inactive
same,outcome,[4],inactive
same,outcome,[5],inactive
same,outcome,[6],inactive
same,outcome,[7],inactive
same,outcome,[8],inactive
Cc1[nH]cnc1C[C@H]1CCc2c(C)c3ccccc3n2C1=O,outcome,[9],inactive
same,AC50,[1],21.5 µM (active)
same,AC50,[2],63.6 µM (active)
same,outcome,[3],inactive
same,outcome,[4],inactive
same,AC50,[5],63.7 µM (active)
same,outcome,[6],inactive
same,AC50,[7],73.7 µM (active)
same,AC50,[8],64.3 µM (active)
CC(C)CCO,outcome,[1],inactive
same,outcome,[2],inactive
same,outcome,[3],inactive
same,outcome,[4],inactive
same,outcome,"TIMP1, TIMP1 (gene 7076)",inactive
same,outcome,[5],inactive
same,outcome,[6],inactive
same,outcome,[7],inactive
same,outcome,[8],inactive
COc1ccc(/C=C/S(=O)(=O)NC(=O)c2ccc(C)cc2Cl)cc1,outcome,[9],inactive
same,outcome,[1],inactive
same,outcome,[2],inactive
same,outcome,[3],inactive
same,outcome,[4],inactive
same,outcome,[5],inactive
same,outcome,[6],inactive
same,outcome,[7],inactive
same,outcome,[8],inactive
O=P(OC(CCl)CCl)(OC(CCl)CCl)OC(CCl)CCl,AC50,[1],50 µM (active)
same,AC50,[2],79.1 µM (active)
same,AC50,[3],83.3 µM (active)
same,AC50,[4],62.9 µM (active)
same,outcome,"TIMP1, TIMP1 (gene 7076)",inactive
same,AC50,[5],0.231 µM (active)
same,AC50,[6],94.4 µM (active)
same,AC50,[7],86.6 µM (active)
same,AC50,[8],88.6 µM (active)
CCN(C(=O)c1cc(C)cc(OC[C@H](C)Nc2ccncc2)c1)C(C)C,outcome,[9],inactive
same,outcome,[1],inactive
same,outcome,[2],inactive
same,outcome,[3],inactive
same,outcome,[4],inactive
same,AC50,[5],0.172 µM (active)
same,AC50,[6],6.4 µM (active)
same,AC50,[7],9.37 µM (active)
same,AC50,[8],6.7 µM (active)
CNCc1ccc(NC(=O)c2c[nH]c3c2C(=O)CCC3)cc1,outcome,[1],inactive
same,outcome,[2],inactive
same,outcome,[3],inactive
same,outcome,[4],inactive
same,outcome,"TIMP1, TIMP1 (gene 7076)",inactive
same,outcome,[5],inactive
same,outcome,[6],inactive
same,outcome,[7],inactive
same,outcome,[8],inactive
O=C(O)CC(O)C(=O)O (configuration not stated),outcome,[9],inactive
same,outcome,[1],inactive
same,outcome,[2],inactive
same,outcome,[3],inactive
same,outcome,[4],inactive
same,outcome,[5],inactive
same,outcome,[6],inactive
same,outcome,[7],inactive
same,outcome,[8],inactive
CCOc1cccc(-n2cc(C(=O)N3CCN(c4cc(C(=O)O)c5ccccc5c4)CC3)nc2-c2ccc(C)cc2)c1,AC50,[9],50 µM (active)
same,AC50,[1],37.4 µM (active)
same,AC50,[2],35.7 µM (active)
same,AC50,[3],88.7 µM (active)
same,AC50,[4],83.7 µM (active)
same,AC50,[5],80.3 µM (active)
same,AC50,[6],26.3 µM (active)
same,AC50,[7],91.5 µM (active)
same,AC50,[8],75.9 µM (active)
CCOCCO,outcome,[9],inactive
same,outcome,[1],inactive
same,outcome,[2],inactive
same,outcome,[3],inactive
same,outcome,[4],inactive
same,outcome,[5],inactive
same,outcome,[6],inactive
same,outcome,[7],inactive
same,outcome,[8],inactive
C1N2CN3CN1CN(C2)C3,outcome,[1],inactive
same,outcome,[2],inactive
same,outcome,[3],inactive
same,outcome,[4],inactive
same,outcome,"TIMP1, TIMP1 (gene 7076)",inactive
same,outcome,[5],inactive
same,outcome,[6],inactive
same,outcome,[7],inactive
same,outcome,[8],inactive
CC(C)=CCC/C(C)=C/CO,outcome,[9],inactive
same,outcome,[1],inactive
same,outcome,[2],inactive
same,outcome,[3],inactive
same,outcome,[4],inactive
same,outcome,[5],inactive
same,outcome,[6],inactive
same,outcome,[7],inactive
same,outcome,[8],inactive
Oc1ccc2c(c1)-c1ccccc1C2,outcome,[9],inactive
same,outcome,[1],inactive
same,outcome,[2],inactive
same,outcome,[3],inactive
same,outcome,[4],inactive
same,outcome,[5],inactive
same,AC50,[6],13.9 µM (active)
same,outcome,[7],inactive
same,AC50,[8],30.4 µM (active)
O=c1[nH]c2ccc(S(=O)CCN3CCC(Cc4ccc(F)cc4)CC3)cc2o1 (configuration not stated),outcome,[9],inactive
same,outcome,[1],inactive
same,outcome,[2],inactive
same,outcome,[3],inactive
same,outcome,[4],inactive
same,outcome,[5],inactive
same,AC50,[6],85.5 µM (active)
same,outcome,[7],inactive
same,outcome,[8],inactive
COCCOCCOCCOC,outcome,[9],inactive
same,outcome,[1],inactive
same,outcome,[2],inactive
same,outcome,[3],inactive
same,outcome,[4],inactive
same,outcome,[5],inactive
same,outcome,[6],inactive
same,outcome,[7],inactive
same,outcome,[8],inactive
CCOCCOCCOCCO,outcome,[9],inactive
same,outcome,[1],inactive
same,outcome,[2],inactive
same,outcome,[3],inactive
same,outcome,[4],inactive
same,outcome,[5],inactive
same,outcome,[6],inactive
same,outcome,[7],inactive
same,outcome,[8],inactive
CCCN(C1CCN(C(=O)C2CCNCC2)CC1)[C@@H]1CCc2ccc(OC)cc2C1,AC50,[1],79.4 µM (active)
same,AC50,[2],83.5 µM (active)
same,outcome,[3],inactive
same,outcome,[4],inactive
same,outcome,[5],inactive
same,AC50,[6],80.1 µM (active)
same,outcome,[7],inactive
same,AC50,[8],69.3 µM (active)
CC(C)=CCC/C(C)=C\CO,outcome,[1],inactive
same,outcome,[2],inactive
same,outcome,[3],inactive
same,outcome,[4],inactive
same,outcome,[5],inactive
same,outcome,[6],inactive
same,outcome,[7],inactive
same,outcome,[8],inactive
O=C1OC(=O)C2C3C=CC(C3)C12 (configuration not stated),outcome,[1],inactive
same,outcome,[2],inactive
same,outcome,[3],inactive
same,outcome,[4],inactive
same,outcome,"TIMP1, TIMP1 (gene 7076)",inactive
same,outcome,[5],inactive
same,outcome,[6],inactive
same,outcome,[7],inactive
same,outcome,[8],inactive
CC[C@H](C)C(=O)O[C@H]1C[C@@H](C)C=C2C=C[C@H](C)[C@H](CC[C@@H]3C[C@@H](O)CC(=O)O3)[C@H]21,outcome,[1],inactive
same,outcome,[2],inactive
same,outcome,[3],inactive
same,outcome,[4],inactive
same,outcome,"TIMP1, TIMP1 (gene 7076)",inactive
same,outcome,[5],inactive
same,outcome,[7],inactive
same,AC50,[8],0.0554 µM (active)
C=CC(=C)CCC=C(C)C,outcome,[1],inactive
same,outcome,[2],inactive
same,outcome,[3],inactive
same,outcome,[4],inactive
same,outcome,[5],inactive
same,outcome,[6],inactive
same,outcome,[7],inactive
same,outcome,[8],inactive
O=C(O)c1cccc(Oc2ccccc2)c1,outcome,[1],inactive
same,outcome,[2],inactive
same,outcome,[3],inactive
same,outcome,[4],inactive
same,outcome,[5],inactive
same,outcome,[6],inactive
same,outcome,[7],inactive
same,outcome,[8],inactive
